This passage reports sensor-assay potency score (higher = more potent) results from the OligoGym collection.
Note: reference of the scale not given here.

The target of the first test is SFTA2. Nature of the test: pooled miR-30 sensor sort-seq; sequence = guide strand. To be noted: shRNA.
ATGGTGTTGAGATCTTGCATGG showed a sensor-assay potency score (higher = more potent) of -1.27.

As for TTCAGTTGCAAAGTCATACCCG, the sensor-assay potency score (higher = more potent) is 0.378.

TGTCAGAAAAGACTCCTTCAGC yielded a sensor-assay potency score (higher = more potent) of -0.402.

Turning to TTCCATGTGAGCTGCCAAGGAG, the sensor-assay potency score (higher = more potent) is -0.915.

Sequence TTGAGATCTTGCATGGTGGAGG registered a sensor-assay potency score (higher = more potent) of -0.323.

The next test has as its target SGK1. The test is described as above. To be noted: shRNA.
On to TTCTTCAACAGAACATTCCGCT, for which the sensor-assay potency score (higher = more potent) worked out at 0.565.

TACATTTCAGCTGTGTTTCGGC had a sensor-assay potency score (higher = more potent) of 0.293.

In turn, TTCTGTAAAACTTTGACTGCAT came in with a sensor-assay potency score (higher = more potent) of 0.858.

On to TTTTAAGTCTCTATAAACGATG, for which the sensor-assay potency score (higher = more potent) is -1.25.

TAAGTCTCTATAAACGATGTTC returned a sensor-assay potency score (higher = more potent) of -0.772.

Consider TACAATTTGTCAGCAGTCTGGA, for which the sensor-assay potency score (higher = more potent) stood at 0.173.

Take TTTGACTGCATAGAACACTTCT: the sensor-assay potency score (higher = more potent) came to 0.33.

In turn, TTTAGCATGAGGATTGGACGAC showed a sensor-assay potency score (higher = more potent) of -0.303.

Sequence TTTGCTGAGAAGGACTTGGTGG showed a sensor-assay potency score (higher = more potent) of 0.0605.

Regarding TTGCTAGAAGAACCTTTCCAAA, the sensor-assay potency score (higher = more potent) is -1.79.

TTATTAATGAGATCATCCCAGT had a sensor-assay potency score (higher = more potent) of -0.742.

Consider TTGTCGTACATTTCAGCTGTGT, for which the sensor-assay potency score (higher = more potent) was -0.298.
